Screens as filed in PubChem.
KLK7 zymogen act – proKLK7 zymogen activators, primary screen, biochemical, fluorescence intensity; Kallikrein-7 (Homo sapiens), P49862; purified proKLK7, EDANS-DABCYL substrate fluorescence; 100% is mature enzyme control, 0% vehicle; activation, % at 7 µM; actives 0.9% (n = 370,000);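 active = activation above the mean of all tested compounds plus 3 SD, computed per campaign excluding outliers beyond control limits, cut at about 13% in these data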
ADAM17 inh – ADAM17 inhibitors, primary screen, biochemical, QFRET; Disintegrin and metalloproteinase domain-containing protein 17 (Homo sapiens), P78536; recombinant ADAM17, EDANS/DABCYL FRET peptide cleavage; inhibition, % at 6.95 µM; actives 0.83% (n = 370,000); AID 720648, 2013;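 active = inhibition above the mean of compounds lying between control limits plus 3 SD, set per campaign, cut at about 8.5% in these data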;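 note: 0% = DMSO-only wells as the low control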
Target sequence (P78536 215-824 limits assumed): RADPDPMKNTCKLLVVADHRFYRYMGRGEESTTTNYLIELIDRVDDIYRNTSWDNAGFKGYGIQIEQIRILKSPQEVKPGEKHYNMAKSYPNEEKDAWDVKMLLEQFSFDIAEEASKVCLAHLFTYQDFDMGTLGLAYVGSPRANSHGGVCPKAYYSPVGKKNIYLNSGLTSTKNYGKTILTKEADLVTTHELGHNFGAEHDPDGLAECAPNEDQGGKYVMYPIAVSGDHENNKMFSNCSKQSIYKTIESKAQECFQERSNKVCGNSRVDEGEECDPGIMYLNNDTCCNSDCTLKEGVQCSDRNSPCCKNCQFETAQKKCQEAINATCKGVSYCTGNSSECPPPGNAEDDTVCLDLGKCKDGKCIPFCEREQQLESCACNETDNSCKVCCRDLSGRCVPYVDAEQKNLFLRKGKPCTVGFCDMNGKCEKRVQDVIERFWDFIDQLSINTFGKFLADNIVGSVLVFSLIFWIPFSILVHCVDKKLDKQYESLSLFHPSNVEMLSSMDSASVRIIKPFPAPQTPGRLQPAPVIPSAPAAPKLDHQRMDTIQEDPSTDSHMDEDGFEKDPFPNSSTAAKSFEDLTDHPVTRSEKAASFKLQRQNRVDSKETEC
PLC-gamma1 inh – PLC-gamma1 enzyme inhibitors, primary screen, biochemical, fluorescence, purified enzyme | 1-phosphatidylinositol 4,5-bisphosphate phosphodiesterase gamma-1 (Homo sapiens), P19174 | fluorogenic substrate | inhibition, % at 12.2 µM | actives 0.84% (n = 370,000); in the data active = inhibition above about 9.5%
PLC-beta3 inh – human PLC-beta3 inhibitors, primary screen, biochemical, fluorescence; inhibition, % at 12.2 µM; Purified PLC-beta3, fluorogenic substrate; 1-phosphatidylinositol 4,5-bisphosphate phosphodiesterase beta-3 (Homo sapiens), Q01970; actives 0.18% (n = 370,000); in the data active = inhibition above about 11%;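 note: 0% = median of compound wells on plate and 100% = full blocker control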
ADAM10 inh – human ADAM10 inhibitors, primary screen, biochemical, QFRET, HTS | inhibition, % at 7 µM | recombinant ADAM10, EDANS/DABCYL FRET peptide cleavage, 3 h | actives 0.62% (n = 370,000) | AID 720582, 2013 | Disintegrin and metalloproteinase domain-containing protein 10 (Homo sapiens), O14672;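 active = inhibition above a per-campaign cutoff equal to the mean of compounds falling between control-based bounds plus 3 SD, cut at about 20% in these data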;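 note: 0% = DMSO wells while the 100% control is not disclosed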
The depositor's hits bear a star; i = inactive; x = not tested or not shown. The list is not random: actives were taken first. Their share in the collection is about 2.9%.

SMILES	KLK7 zymogen act	ADAM17 inh	PLC-gamma1 inh	PLC-beta3 inh	ADAM10 inh
CN(CCO)c1ccc2c(c1)Oc1ccccc1CN(Cc1cn(Cc3cccc(C(F)(F)F)c3)nn1)S2(=O)=O	0	2	0	2	17
COc1ccccc1Cc1c(-c2cccc(Cl)c2)nc2ccc(Cl)cn12	0	-3	-7	-7	-17
O=C(Nc1ccc(F)cc1)OCc1cn(Cc2cccc(Cl)c2)nn1	1	2	0	-4	7
O=C(O)c1ccc(S(=O)(=O)/N=C2\C=C(Nc3ccccc3F)C(=O)c3ccccc32)cc1	0	2	20*	0	-11
COc1ccc(NC(=O)C2=CC(c3ccco3)=NS(=O)(=O)N2C)cc1	0	1	5	5	0
O=C(Nc1ccc(Nc2ccccc2)cc1)c1cc([N+](=O)[O-])ccc1Cl	0	6	-2	-1	9
CCOC(=O)CSc1ccc(S(=O)(=O)N(C)C2CCCCC2)cc1[N+](=O)[O-]	0	6	3	7	24*
CCCCNC(=O)C1=C(N)C(C(=O)Nc2ccc(C)c(S(=O)(=O)N3CCCCC3)c2)SC1=Nc1ccc(C)cc1C (stereo not given)	-1	16*	6	5	40*
CCN(CC)C(=O)[C@H]1C[C@H](CC(=O)NCc2ccc(OC)c(OC)c2)C(=O)N2CCc3c([nH]c4ccc(Cl)cc34)[C@]12C	1	7	5	4	3
Cn1c(=O)c2c(nc(N3CCCCCC3)n2CC(O)COc2ccccc2)n(C)c1=O (stereo not given)	0	-5	0	0	-6
COc1ccc2nc(N3CCC(C)CC3)c(C#N)cc2c1	-14	-36	-182	-246	-130
COc1cc(C(=O)NN2C(=O)NC3(CCC(C)CC3)C2=O)ccc1OC(F)F (stereo not given)	0	-8	4	-9	-13
N#Cc1ccccc1Sc1ccccc1C(=O)Nc1ccc2ccccc2c1	-5	8.6*	-2	-1	17
Cc1ccc(C(=O)NC(=S)NNC(=O)c2ccccc2)cc1	0	4	4	-4	10
Cn1cccc1C(=O)N1CCN(S(=O)(=O)c2ccc(F)cc2)CC1	-1	-2	2	3	0
COc1ccc(C(=S)N2CCCCCC2)cc1	0	-2	9.9*	2	2
CN(c1ccccc1)c1ccc(/C=C(\CCC(=O)O)c2nc3ccccc3s2)cc1[N+](=O)[O-]	0	9.8*	-3	-12	18
Nc1cc2ccncc2c2ccccc12	103*	-474	i	i	i
Cc1c([N+](=O)[O-])c(C/C=N/O)nn1C	0	0	-2	2	-3
COc1ccc([C@H]2CC(=O)C=C(c3ccc(SC)cc3)C2)cc1	-3	-5	-27	-51	-16
C=CCN1[C@@H](C)COc2cc(N3CCCC3)ccc2S1(=O)=O	0	0	-2	0	4
CCN1C(=O)[C@@H]2[C@@H](c3ccc(-c4ccc(Cl)c(Cl)c4)c(OC)c3)N3CCC[C@@]3(C(=O)OC)[C@@H]2C1=O	0	6	-4	-6	15
COc1ccc(C(CC(=O)c2ccc(O)cc2)S(=O)(=O)c2ccc(C)cc2)cc1 (stereo not given)	46*	-31	-24	-29	-96
O=C(O)c1cccc(S(=O)(=O)NCC(=O)N2CCN(c3ccccn3)CC2)c1	0	-1	1	3	-2
CC(C)(C)n1nnnc1CN(Cc1ccco1)Cc1cc2cc3c(cc2[nH]c1=O)OCO3	28*	-179	i	i	i
SMILES	KLK7 zymogen act	ADAM17 inh	PLC-gamma1 inh	PLC-beta3 inh	ADAM10 inh
CCOC(=O)C1=C(C)NC2=C(C(=O)CCC2)C1c1ccc(O)c(OCC)c1 (stereo not given)	1	-5	-7	-6	-10
COc1ccccc1NC(=O)Nc1nc(C(N)CCc2ccccc2)cs1 (stereo not given)	0	8	11*	10	7
COC(=O)[C@]12C[C@H](CC(=O)NCc3ccc(C)o3)C(=O)N(CCc3ccc(OC)c(OC)c3)C1=C[C@H](C(C)C)O[C@@H]2C1CC1	0	-4	1	0	-4
COc1ccc(CN(C(=O)Cc2c[nH]c3ccccc23)C(C(=O)NC2CCCCC2)c2ccc(C)o2)cc1 (stereo not given)	1	12*	2	-2	26*
COc1ccccc1CN1CC(C(=O)N(C)CCc2ccccn2)CCC1=O (stereo not given)	1	5	6	13*	3
CC(=O)c1ccc(N2CCN(C(=O)CCCn3c(=S)[nH]c4cc5c(cc4c3=O)OCO5)CC2)cc1	0	1	6	2	25*
COc1ccc(Cn2nnnc2CN(Cc2cc3ccc(C)cc3[nH]c2=O)C2CCCC2)cc1	15*	-36	-215	-327	-97
O=C1NC(c2cccc3ccccc23)Nc2ccccc21 (stereo not given)	3	-57	-64	-81	-215
O=C(CSc1ccccc1)N1CCCC(N2CCN(c3ccccc3)CC2)C1 (stereo not given)	1	1	3	-3	0
CC(C)N(Cc1ccccc1)C(=O)COC(=O)C1CCN(S(=O)(=O)c2ccc3c(c2)OCCO3)CC1	0	-1	4	-6	-1
O=C(COC(=O)c1ccccc1)NCC1COc2ccccc2O1 (stereo not given)	0	0	2	-2	-4
Cc1csc(N=Nc2ccc(N(C)C)cc2)[n+]1[O-]	0	-2	11*	10	-2
O=C(Cc1ccccc1)Nc1nc(=O)c2ccccc2s1	0	-3	2	12*	-7
O=C1C(NC(=O)N2c3ccccc3C=Cc3ccccc32)CCCCN1Cc1ccc(Cl)cc1 (stereo not given)	0	0	-1	-2	4
CC1=NN(c2ccccc2)C(=O)/C1=C/c1ccc(Cl)cc1	0	4	16*	3	25*
COc1ccc(NC(=O)/C(Cl)=C(/Cl)S(=O)(=O)Cc2ccccc2)cn1	2	3	10*	7	12
Cc1ccc(NS(=O)(=O)c2cc(NC(=O)c3ccc4c(c3)NC(=O)CS4)ccc2C)c(C)c1	-1	10*	5	1	26*
CCOC(=O)c1sc(NC(=O)CN2C(=O)NC3(CC(C)CC(C)(C)C3)C2=O)c(C(=O)OCC)c1C (stereo not given)	-1	-3	1	3	-2
CCc1cccc(CC)c1NC(=O)C1SC(=Nc2ccccc2C)C(c2nc3ccccc3s2)=C1N (stereo not given)	-1	8	1	-6	22*
O=C(OCc1cn(Cc2ccc(Cl)cc2)nn1)N1CCOCC1	1	-3	2	2	-3
COc1ccccc1CN(C)C(=O)C1CCCN(c2nc3ccccc3o2)C1 (stereo not given)	1	4	-6	-4	-6
CC(C)NC(=O)c1cc(C2CCCCN2C(=O)OCCF)on1 (stereo not given)	0	-1	-1	3	-12
